Rows were chosen to be rich in hits. Some 3.5% of all compounds tested hit in one or more screens of this group.
FadD28 FP inh – blocks FadD28 binding to the bisubstrate probe. fluorescence polarization. inhibition, % at 12.5 µM. 360,000 compounds, 0.22% hits. AID 588549; in the data active = inhibition above about 8.5%, passing the limit was not always enough
FBA Mtb inh – Mtb fructose-bisphosphate aldolase inhibition | 360,000 compounds, 2.3% hits | AID 588726 | P9WQA3 | purified M. tuberculosis FBA, fluorescence read-out | inhibition, % at 1 µM;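 note: 0% = vehicle and 100% = reference inhibitor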
Mtb hypoxia inh – reduces hypoxia-regulated biosensor signal in M. tuberculosis | AID 1159583 | 300,000 compounds, 0.1% hits | M. tuberculosis hypoxia-regulated fluorescent reporter, fluorescence | fluorescence inhibition, % (no concentration beside the values); in the data active = fluorescence inhibition mostly above about 23%, no sharp cut-off; inactive = mostly below about 17%
Rv3671c inh – Rv3671c (M. tuberculosis) protease inhibition; P9WHR9; inhibition, % at 5.96 µM; 320,000 compounds, 0.048% hits; AID 2606; in the data active = inhibition above about 38%;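 note: extracellular domain of Rv3671c used as enzyme; 0% = enzyme with DMSO and 100% = no enzyme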
Target sequence (P9WHR9 whole entry, looked up, the tested form may be a part): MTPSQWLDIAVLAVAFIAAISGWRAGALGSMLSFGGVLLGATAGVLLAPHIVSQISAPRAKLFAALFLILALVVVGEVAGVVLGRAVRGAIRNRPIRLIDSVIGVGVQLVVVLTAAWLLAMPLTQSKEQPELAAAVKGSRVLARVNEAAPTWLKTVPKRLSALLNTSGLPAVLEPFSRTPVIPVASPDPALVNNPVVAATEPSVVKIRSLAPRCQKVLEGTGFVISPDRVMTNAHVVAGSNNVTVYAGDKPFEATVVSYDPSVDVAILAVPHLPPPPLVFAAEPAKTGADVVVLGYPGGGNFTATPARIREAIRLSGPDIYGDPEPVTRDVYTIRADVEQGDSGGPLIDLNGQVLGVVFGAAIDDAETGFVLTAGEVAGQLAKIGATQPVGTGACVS
UGM FP inh – blocks M. tuberculosis UGM enzyme; purified UGM, fluorescence polarization probe displacement; P9WIQ1; AID 504406; inhibition, % at 10 µM; 320,000 compounds, 0.06% hits; in the data active = inhibition above about 10%, passing the limit was not always enough
GDH-TPI counter-1 – GDH-TPI coupled enzyme inhibition counter-screen | GDH-TPI coupled enzyme counterscreen, NADH absorbance | inhibition, % at 4.8 µM | 360,000 compounds, 1.2% hits | AID 588335; in the data active = inhibition above about 30%;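 note: 0% = DMSO wells and 100% = wells lacking the enzyme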
Mtb FBA confirm – confirmation of M. tuberculosis fructose-bisphosphate aldolase inhibitors. shares compounds with FBA Mtb inh. inhibition, % at 1 µM. 5,600 compounds, 78% hits. purified M. tuberculosis FBA, fluorescence read-out;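 note: 0% = vehicle wells and 100% = reference inhibitor wells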
GDH-TPI counter-2 – counter-screen for M. tuberculosis FBA inhibitors: GDH-TPI coupled enzyme inhibition; 5,600 compounds, 81% hits; inhibition, % at 1 µM; shares compounds with FBA Mtb inh; GDH-TPI coupled enzyme counterscreen, fluorescence; in the data active = inhibition above about 10%
* hit, by the source's call. Cut-off read from the data, not from the text of the source, unless noted: active = inhibition above about 27%; inactive = the rest.

For CC1(C)Cc2nc3oc4c(NCc5ccccc5)ncnc4c3cc2CO1 the results were FadD28 FP inh inconclusive, FBA Mtb inh 60.1*, Mtb hypoxia inh 5.9, Rv3671c inh -4.3, UGM FP inh -1.1, GDH-TPI counter-1 -5.3, Mtb FBA confirm 46.8* and GDH-TPI counter-2 44.4*.
`CSc1ccccc1NC(=O)c1cnc2scc(C)n2c1=O` gave FadD28 FP inh -7.3, FBA Mtb inh -1.5, Mtb hypoxia inh 12.9, Rv3671c inh -2.6, UGM FP inh -0.6 and GDH-TPI counter-1 28.2.
`Cc1ccc(N/N=C(\C#N)C(N)=S)c(C)c1` gave FadD28 FP inh 2.3, FBA Mtb inh 2.2, Rv3671c inh 7.4, UGM FP inh 1.2 and GDH-TPI counter-1 10.9.
Screening COc1ccc(/C=C2\SC(=S)N(NC(=O)c3ccncc3)C2=O)cc1OC returned Rv3671c inh -7.5 and UGM FP inh -0.1.
Screening Cc1cc(C)nc(-n2ncc3c2CC(c2cccc(Cl)c2)CC3=O)n1 (configuration not stated) returned FadD28 FP inh -1.2, FBA Mtb inh 28.9*, Mtb hypoxia inh 0.9, Rv3671c inh -5.2, UGM FP inh 0.4, GDH-TPI counter-1 15.8, Mtb FBA confirm 75.3* and GDH-TPI counter-2 55.7*.
Screening Cc1ccc(C)c(S(=O)(=O)C(C#N)c2nc3ccccc3nc2N2CCCC2)c1 (configuration not stated) returned FadD28 FP inh 1.7, FBA Mtb inh 5.3, Mtb hypoxia inh 2.8, Rv3671c inh -62.0, UGM FP inh 3.3 and GDH-TPI counter-1 -11.7.
COCCCNC(=O)/C(C#N)=C/c1c(N2CCN(C)CC2)nc2c(C)cccn2c1=O was read as FadD28 FP inh 0.6, FBA Mtb inh 91.9*, Mtb hypoxia inh 15.3, Rv3671c inh -6.8, UGM FP inh 0.6, GDH-TPI counter-1 1.3, Mtb FBA confirm 55.6* and GDH-TPI counter-2 43.7*.
Screening COCCNC(=O)CCc1c(C)nc2c(c(C)nn2-c2ccc(C)c(C)c2)c1C returned FadD28 FP inh -1.0, FBA Mtb inh 42.6*, Mtb hypoxia inh 12.1, Rv3671c inh 8.8, UGM FP inh -1.6, GDH-TPI counter-1 -1.4, Mtb FBA confirm 73.7* and GDH-TPI counter-2 56.3*.
For O=C(NCCc1ccccc1)c1cnc2ccccn2c1=O the results were FadD28 FP inh -3.3, FBA Mtb inh 105.2*, Mtb hypoxia inh -12.9, Rv3671c inh -5.4, UGM FP inh -2.2, GDH-TPI counter-1 29.6, Mtb FBA confirm 113.0* and GDH-TPI counter-2 88.2*.
`C#CCOCCOCCOCCNc1nc(N2CCN(C(=O)Cn3cc(CCO)nn3)CC2)nc(N2CCN(C(=O)C(C(C)CC)n3cc(CCCN=C(N)N)nn3)CC2)n1` (configuration not stated) gave Mtb hypoxia inh -0.7.
Screening CC(C)c1oc(=O)cc2c1C(O)C1OC(=O)[C@@]3(C)CCC(O)[C@@]2(C)C13 (some centres not stated) returned Mtb hypoxia inh 3.8.
Screening Cn1c2ccccc2c(=O)c2cc(C#CC3(O)CCCCC3)ccc21 returned FadD28 FP inh -0.7, FBA Mtb inh 92.6*, Mtb hypoxia inh 8.1, Rv3671c inh -1.9, UGM FP inh 1.1, GDH-TPI counter-1 6.7, Mtb FBA confirm -5.2 and GDH-TPI counter-2 -3.2.
Screening Cc1cc(OCC(=O)Nc2ccccn2)c2c(C)c(C)c(=O)oc2c1 returned FadD28 FP inh -1.8, FBA Mtb inh 10.8, Mtb hypoxia inh -7.3, Rv3671c inh 2.2, UGM FP inh 2.5 and GDH-TPI counter-1 -6.3.
For CC(=O)Nc1c(-c2ccc3ccccc3c2)nc2ccccn12 the results were FadD28 FP inh -1.9, FBA Mtb inh 59.1*, Mtb hypoxia inh 6.4, Rv3671c inh -8.2, UGM FP inh 1.6, GDH-TPI counter-1 13.0, Mtb FBA confirm 41.3* and GDH-TPI counter-2 29.6*.
CCCCNc1c(-c2ccc(SC(C)CC)c(OC)c2)nc2ccc(C)cn12 (configuration not stated) was read as FadD28 FP inh -0.5, FBA Mtb inh 47.6*, Mtb hypoxia inh 5.6, Rv3671c inh 2.6, UGM FP inh 4.2, GDH-TPI counter-1 13.8, Mtb FBA confirm 35.3* and GDH-TPI counter-2 26.6*.
`Fc1ccc(COc2ccc(C(=S)N3CCCC3)cc2)cc1` gave FadD28 FP inh -5.5, FBA Mtb inh 0.0, Mtb hypoxia inh 19.2, Rv3671c inh -7.8, UGM FP inh 0.1 and GDH-TPI counter-1 -1.5.
